Assay [1] can be described thus: NCI Yeast Anticancer Drug Screen. Data for the rad50 strain (AID 155).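 Also: 0% = growth of vehicle-only cultures of the same strain.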 Particulars: S. cerevisiae rad50 strain growth inhibition, stronger effect = higher value. The procedure, abridged:
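Readout: growth inhibition relative to vehicle-treated cultures. Compound exposure was carried out in a genetically defined yeast strain deficient in DNA damage repair.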

Assay [2] in a line: NCI Yeast Anticancer Drug Screen. Data for the mec2-1 strain (AID 157). The note with it: S. cerevisiae mec2-1 strain, stronger effect = higher value. The procedure, abridged: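 Mutant yeast (mec2-1) grown with compound; growth inhibition relative to vehicle control reported.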
Assay [3] is described as follows: NCI Yeast Anticancer Drug Screen. Data for the sgs1 mgt1 strain (AID 161).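 Also: 0% = growth of cultures given vehicle only.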 Particulars: S. cerevisiae sgs1 mgt1 strain, stronger effect = higher value. Put shortly: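 Compounds are added to genetically altered yeast, and growth is compared with cultures given vehicle alone to give percent inhibition.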
Assay [4] can be described thus: NCI Yeast Anticancer Drug Screen. Data for the cln2 rad14 strain (AID 165).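 Also: 0% = growth equal to vehicle treated cultures.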 The note with it: S. cerevisiae cln2 rad14 strain, stronger effect = higher value. Put shortly:
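Readout is yeast growth inhibition versus vehicle-treated controls, using a strain with cln2 and rad14 alterations exposed to compound.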

Assay [5] in a line: NCI Yeast Anticancer Drug Screen. Data for the bub3 strain (AID 167). Particulars: S. cerevisiae bub3 mutant strain, stronger effect = higher value. The procedure, abridged:
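Readout: yeast growth inhibition, expressed relative to vehicle-only wells. The test organism is a mutant strain from a panel with lesions in DNA repair or checkpoint genes.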

Assay [6] in a line: NCI Yeast Anticancer Drug Screen. Data for the mlh1 rad18 strain (AID 175). The note with it: S. cerevisiae mlh1 rad18 strain growth inhibition, stronger effect = higher value. Put shortly: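 Genetically defined yeast (DNA repair-deficient) exposed to compounds; growth inhibition determined relative to vehicle.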
The mark [7] stands for this setting: at 5.0 µM (retest, dose inferred, filed as 0.5).
Setting [8] is: at 50.0 µM (retest, dose inferred, filed as 5.0).

The panel holds about 79,000 compounds, 15% with a hit somewhere; the sample as a whole holds those more often. A number with no mark means an inactive call. Calls of active or inactive are those of the source. Rule as the data show it: active = growth inhibition above about 70%; inactive = the rest. Where a SMILES comes first, the peptide text is derived from it. [ ]: non-standard residue; d: D form. The star is where a group is joined. Phe(2-OMe) = COc1ccccc1C[CH](N)C(=O)O; Cbz = O=C(OCc1ccccc1)*; OBn = c1ccc(CO*)cc1

`CC1CCC(C(C)C)C(OC(=O)Nc2ccc(S(=O)(=O)N(C)C)cc2)C1` (configuration not stated): the growth inhibition was 25% in assay [1] (setting [7]); 82% (active) in assay [1] (setting [8]); 96% (active) in assay [1] (at 50.0 µM); 18% in assay [2] (setting [7]); 92% (active) in assay [2] (setting [8]); 95.2% (active) in assay [2] (at 50.0 µM). Besides, the growth inhibition in assay [3] (setting [7]) was 46%; in assay [3] (setting [8]), 83% (active); in assay [3] (at 50.0 µM), 96% (active); in assay [4] (setting [7]), 8%; in assay [4] (setting [8]) it was 82% (active); in assay [4] (at 50.0 µM), 95.5% (active). Further, the growth inhibition is 29% in assay [5] (setting [7]); 90% (active) in assay [5] (setting [8]); 92.5% (active) in assay [5] (at 50.0 µM); 32% in assay [6] (setting [7]); 88% (active) in assay [6] (setting [8]); 95.8% (active) in assay [6] (at 50.0 µM).

On to `CS(=O)(=O)OCCN(CCOS(C)(=O)=O)c1ccc(C=Nc2ccc3ccccc3c2)cc1`, for which the growth inhibition in assay [1] (setting [7]) was 12%; in assay [1] (setting [8]), 80% (active); in assay [1] (at 50.0 µM), 86.7% (active); in assay [2] (setting [7]) it was 47%; in assay [2] (setting [8]), 55%; in assay [2] (at 50.0 µM), 73.2% (active). Moreover, the growth inhibition was 6% in assay [3] (setting [7]); 45% in assay [3] (setting [8]); 71.1% (active) in assay [3] (at 50.0 µM); -2% in assay [4] (setting [7]); 64% in assay [4] (setting [8]); 37.7% in assay [4] (at 50.0 µM). In addition, the growth inhibition is -3% in assay [5] (setting [7]); 6% in assay [5] (setting [8]); 10.3% in assay [5] (at 50.0 µM); 28% in assay [6] (setting [7]); 90% (active) in assay [6] (setting [8]); 95.3% (active) in assay [6] (at 50.0 µM).

On to `COC(=O)C(Cc1ccccc1OC)NC(=O)C(CC(=O)OCc1ccccc1)NC(=O)OCc1ccccc1` (configuration not stated) (Cbz-Asp(OBn)-[Phe(2-OMe)]-OMe; configuration not given here), for which the growth inhibition in assay [1] (setting [7]) is -5%; in assay [1] (setting [8]), 84% (active); in assay [1] (at 50.0 µM), 51.5%; in assay [2] (setting [7]), 0%; in assay [2] (setting [8]), 37%; in assay [2] (at 50.0 µM) it was 58.2%. Moreover, the growth inhibition in assay [3] (setting [7]) was 1%; in assay [3] (setting [8]), 92% (active); in assay [3] (at 50.0 µM) it was 65.2%; in assay [4] (setting [7]), 16%; in assay [4] (setting [8]), 86% (active); in assay [4] (at 50.0 µM) it was 80.5% (active). The growth inhibition in assay [5] (setting [7]) was -1%; in assay [5] (setting [8]), 84% (active); in assay [5] (at 50.0 µM), 87.8% (active); in assay [6] (setting [7]), 0%; in assay [6] (setting [8]) it was 84% (active); in assay [6] (at 50.0 µM) it was 54.8%.

For `O=C(O)c1c2c(cc3c1CC1(Cc4ccccc4C1=O)C3)CCC2` (configuration not stated), the growth inhibition in assay [1] (setting [7]) is 7%; in assay [1] (setting [8]) it was 7%; in assay [1] (at 50.0 µM), 81.2% (active); in assay [2] (setting [7]), 21%; in assay [2] (setting [8]), 21%; in assay [2] (at 50.0 µM), 89% (active). Besides, the growth inhibition in assay [3] (setting [7]) is 20%; in assay [3] (setting [8]), 20%; in assay [3] (at 50.0 µM), 84.8% (active); in assay [4] (setting [7]), -10%; in assay [4] (setting [8]), -10%; in assay [4] (at 50.0 µM), 84.2% (active). In addition, the growth inhibition was 16% in assay [5] (setting [7]); 16% in assay [5] (setting [8]); 84.2% (active) in assay [5] (at 50.0 µM); 24% in assay [6] (setting [7]); 24% in assay [6] (setting [8]); 77.9% (active) in assay [6] (at 50.0 µM).

`O=C(CBr)N1c2ccccc2S(=O)(=O)c2ccc3ccccc3c21`: the growth inhibition in assay [1] (setting [7]) is 36%; in assay [1] (setting [8]), 97% (active); in assay [1] (at 50.0 µM), 79.5% (active); in assay [2] (setting [7]), 49%; in assay [2] (setting [8]), 98% (active); in assay [2] (at 50.0 µM) it was 87% (active). Further, the growth inhibition was 66% in assay [3] (setting [7]); 98% (active) in assay [3] (setting [8]); 81.2% (active) in assay [3] (at 50.0 µM); 36% in assay [4] (setting [7]); 96% (active) in assay [4] (setting [8]); 64.5% in assay [4] (at 50.0 µM). Moreover, the growth inhibition in assay [5] (setting [7]) is 79% (active); in assay [5] (setting [8]) it was 97% (active); in assay [5] (at 50.0 µM) it was 76.5% (active); in assay [6] (setting [7]), 79% (active); in assay [6] (setting [8]), 97% (active); in assay [6] (at 50.0 µM) it was 89.8% (active).

Take `O=P1(NCC2CCCO2)OCC2(CO1)COP(=O)(NCC1CCCO1)OC2` (configuration not stated): the growth inhibition in assay [1] (setting [7]) is 99% (active); in assay [1] (setting [8]), 95% (active); in assay [1] (at 50.0 µM) it was 47.3%; in assay [2] (setting [7]) it was 100% (active); in assay [2] (setting [8]), 98% (active); in assay [2] (at 50.0 µM) it was 99.6% (active). Also, the growth inhibition is 100% (active) in assay [3] (setting [7]); 98% (active) in assay [3] (setting [8]); 99% (active) in assay [3] (at 50.0 µM); 99% (active) in assay [4] (setting [7]); 96% (active) in assay [4] (setting [8]); 98.4% (active) in assay [4] (at 50.0 µM). Further, the growth inhibition in assay [5] (setting [7]) is 99% (active); in assay [5] (setting [8]) it was 97% (active); in assay [5] (at 50.0 µM), 98.5% (active); in assay [6] (setting [7]), 100% (active); in assay [6] (setting [8]), 96% (active); in assay [6] (at 50.0 µM), 98.7% (active).

`O=C(COc1ccc(Cl)cc1)OCCO`: the growth inhibition was 0% in assay [1] (setting [7]); 0% in assay [1] (setting [8]); 4.9% in assay [1] (at 50.0 µM); -4% in assay [2] (setting [7]); 0% in assay [2] (setting [8]); -5.75% in assay [2] (at 50.0 µM). The growth inhibition was -3% in assay [3] (setting [7]); -1% in assay [3] (setting [8]); 0.4% in assay [3] (at 50.0 µM); 3% in assay [4] (setting [7]); 5% in assay [4] (setting [8]); 40.4% in assay [4] (at 50.0 µM). Besides, the growth inhibition in assay [5] (setting [7]) is 2%; in assay [5] (setting [8]), 4%; in assay [5] (at 50.0 µM), -5.6%; in assay [6] (setting [7]), 3%; in assay [6] (setting [8]), 5%; in assay [6] (at 50.0 µM) it was -25.6%.

As for `c1ccc2c(c1)CC1c3[nH]c4ccccc4c3CCN21` (configuration not stated), the growth inhibition in assay [1] (setting [7]) was -6%; in assay [1] (setting [8]) it was -5%; in assay [1] (at 50.0 µM) it was 88.3% (active); in assay [2] (setting [7]) it was 9%; in assay [2] (setting [8]), 6%; in assay [2] (at 50.0 µM), 76.9% (active). The growth inhibition was -8% in assay [3] (setting [7]); -10% in assay [3] (setting [8]); 82.8% (active) in assay [3] (at 50.0 µM); 22% in assay [4] (setting [7]); 31% in assay [4] (setting [8]); 88.2% (active) in assay [4] (at 50.0 µM). The growth inhibition was 6% in assay [5] (setting [7]); 23% in assay [5] (setting [8]); 77.7% (active) in assay [5] (at 50.0 µM); 7% in assay [6] (setting [7]); 3% in assay [6] (setting [8]); 74% (active) in assay [6] (at 50.0 µM).

For `C1=C(C2=C[P+](c3ccccc3)(c3ccccc3)C=C(c3ccccc3)O2)OC(c2ccccc2)=C[P+]1(c1ccccc1)c1ccccc1`, the growth inhibition is 7% in assay [1] (setting [7]); 15% in assay [1] (setting [8]); -10.1% in assay [1] (at 50.0 µM); 4% in assay [2] (setting [7]); 8% in assay [2] (setting [8]); -7.05% in assay [2] (at 50.0 µM). Besides, the growth inhibition in assay [3] (setting [7]) was 5%; in assay [3] (setting [8]) it was 15%; in assay [3] (at 50.0 µM), -5.35%; in assay [4] (setting [7]), 5%; in assay [4] (setting [8]) it was 2%; in assay [4] (at 50.0 µM) it was 71% (active). For the same compound, the growth inhibition in assay [5] (setting [7]) was 11%; in assay [5] (setting [8]), 66%; in assay [5] (at 50.0 µM), 6.8%; in assay [6] (setting [7]), 9%; in assay [6] (setting [8]), 6%; in assay [6] (at 50.0 µM), 18.3%.

Values taken from PubChem BioAssay (NCI).
